TDP1 cell CPT: growth inhibition of DT40 Tdp1-/-;hTDP1 cells with camptothecin (screen for TDP1 inhibitors). chicken DT40 Tdp1-/-;hTDP1 cells + 20 nM CPT, ATP luminescence, 48 h. Potency, µM (titrated, usually from 46.2 µM), for the others: top-dose activity change, negative = growth inhibition, actives largely listed as inhibitors. 420,000 tested, 12% active; further: potency means the concentration at half of the fitted maximal effect; nearly all actives have a fitted effect of over 55% in size
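Cell growth measured by CellTiter-Glo luminescence after a minimum 48 h, 37 C compound exposure with 20 nM CPT in Tdp1-knockout DT40 cells stably expressing hTDP1, seeded 400/well; qHTS titration format.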
uPA generation: cell surface uPA generation inhibition. 330,000 tested, 0.31% active. cell surface uPA generation assay, qHTS. AID 540303. Potency, µM (titrated, usually from 38.3 µM), for inactives: top-dose activity change, negative = inhibition, hits mostly inhibitors; active means well fitted inhibition curve with a large enough effect; inconclusive means small, poorly fitted or top-dose-only effect; inactive means no such curve, though single readings can be large or run the other way; tested in mouse RAW 264.7 cells; further: potency means the concentration at half of the fitted maximal effect; nearly all actives have a fitted effect of over 55% in size
TDP1 cell noCPT: qHTS for Inhibitors of human tyrosyl-DNA phosphodiesterase 1 (TDP1): qHTS in cells in absence of CPT. DT40 Tdp1-/- hTDP1 cells, no CPT, ATP luminescence, 48 h. Potency, µM (titrated, usually from 46.2 µM), for the others: at the top dose activity change, negative = growth inhibition, hits mostly inhibitors. 420,000 tested, 15% active. AID 686978, 2013; further: potency means the concentration at half of the fitted maximal effect; nearly all actives have a fitted effect of over 55% in size
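Chicken DT40 Tdp1-/- cells complemented with human TDP1, screened without camptothecin (DMSO vehicle only), 400 cells/well. Compounds pin-transferred, cells incubated at 37 °C for at least 48 hr. Growth read as ATP-dependent luminescence (CellTiter-Glo, 30 min at RT).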
IL1B secr inh: inflammasome signaling inhibition, IL-1 beta readout | 360,000 tested, 4.7% active | activity change, % at 57.5 µM | THP-1 LPS/ATP IL-1B secretion, AlphaLISA, 16 h; active compounds read low; in the data active means activity change below about -50%; inconclusive means mostly about -30% to -49%
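Secreted IL-1B measured by AlphaLISA bead assay after 16 h compound exposure of THP-1 cells; compounds (final up to 57.5 uM) added 1 h before LPS (250 ng/mL) and ATP (1.25 mM) stimulation; lower signal means less secretion.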
HT1080 IDH1KD tx: HT-1080 IDH1 knockdown cell toxicity (counter line) | HT-1080 IDH1 knockdown viability, ATP luminescence, 48 h | Potency, µM (series often up to 46.1 µM), for the others: at the highest dose activity, negative = toxicity, actives largely listed as cytotoxic | 360,000 tested, 2% active | AID 686971;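 further: potency means the concentration at half of the fitted maximal effect; 0% = DMSO wells and -100% = cell-free medium wells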
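Luminescent ATP read-out (CellTiter-Glo, 10 min at room temperature) after 48 h compound exposure at 37 °C gave viability of IDH1-knockdown HT-1080 cells. Activity was normalised to DMSO and cell-free wells, then fitted as concentration-response curves.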
HT1080-NT tox: kills 2HG-producing HT-1080-NT fibrosarcoma cells; HT-1080-NT fibrosarcoma viability, CellTiter-Glo ATP luminescence, 48 h; Potency, µM (top dose mostly 46.1 µM), inactives show top-dose activity, negative = less viability, actives largely listed as cytotoxic; 360,000 tested, 1.6% active; AID 686970;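 further: NT is the 2HG producing partner of a matched IDH1 knockdown line; potency means the concentration at half of the fitted maximal effect; 0% = DMSO-treated cells and -100% = media-only wells without cells; nearly all actives have a fitted effect of over 55% in size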
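HT-1080-NT; 750 cells/well; 5% FBS RPMI; 48 h compound, 37 degrees C; CellTiter-Glo luminescence; curve fitting and curve-class assignment.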
Numbers without * were called inactive; ? = inconclusive; nt = no result shown; [ ] = remark or other dose. Hits are enriched below; roughly 19% of the tested compounds scored in any of these assays. Unless noted, the call rests on the fitted dose curve; in most records, active means well fitted curve in the direction sought with a large enough effect; inconclusive means small, poorly fitted or top-dose-only effect, or another doubt; inactive means no such curve, though single readings can be large; an effect the other way counts as inactive or inconclusive. Unless noted, on the % scale 0 is the no-effect control and ±100 the full control effect.

SMILES	TDP1 cell CPT	uPA generation	TDP1 cell noCPT	IL1B secr inh	HT1080 IDH1KD tx	HT1080-NT tox
COc1ccc(C(=O)Nc2nc3c(s2)CCc2cc(OC)ccc2-3)cc1	23µM*	nt	26µM*	nt	nt	nt
Cc1cc(C(F)F)n2nc(C(=O)Nc3c(C)cccc3C)nc2n1	-11%	nt	8%	nt	nt	nt
COc1cc(NC(=S)N2CCCC2)cc(OC)c1	?	1%	26%	4	14%	15%
O=c1c2ccccc2nc(SCc2cccc(F)c2)n1Cc1ccco1	-15%	nt	-19%	-4	-27%	-23%
CCN(CC)S(=O)(=O)c1ccc(F)cc1	2%	8%	-6%	0	8%	7%
COC(=O)[C@H]1C[C@H](OC(=O)NCc2ccc(OC)c(OC)c2)[C@@]2(O)CN(S(=O)(=O)c3ccc(C)cc3)CC2[C@H]1C(=O)OC (some centres not stated)	-14%	nt	?	-5	6%	2%
Nc1ccc(C(=O)Nc2ccccc2C(=O)O)cc1	1%	-3%	-20%	-5	-1%	3%
COc1ccccc1CNc1cc(-c2ccccc2C(F)(F)F)ncn1	1.3µM*	nt	1.5µM*	nt	nt	nt
COc1cccc(CNC(=O)c2c(OC)cc(=O)n3c2CCN(C(=O)C2CC=CCC2)CC3)c1 (configuration not stated)	-9%	nt	-13%	nt	nt	nt
COc1cc(-c2nnc(-c3cc(-c4ccccc4)nc4ccccc34)o2)cc(OC)c1OC	-16%	17%	?	-12	-8%	9%
C=CCc1cccc(CNc2cnc3ccccc3c2)c1O	6.5µM*	?	10µM*	10	-28%	-13%
COc1ccc(-c2cc(C(F)(F)F)nc(SCC(=O)NCc3cnn(C)c3C)n2)cc1OC	-29%	-7%	-3%	1	-7%	6%
CCn1c(-c2ccccc2F)nc2cc(C(=O)NC(c3ccccn3)C(F)(F)F)cc(NC(C)=O)c21 (configuration not stated)	7%[9.04 µM]	nt	-13%	nt	nt	nt
CC/C(C)=N\N=C\c1c(O)n(CC)c2cc(C3=NNC(=O)CC3)ccc12	10µM*	1%	6.5µM*	-6	-1%	-5%
COc1ccc(-c2cc(-c3cccs3)c(C#N)c(SCC(=O)NCc3ccco3)n2)cc1	1.8µM*	-9%	2.3µM*	15	2.3µM*	2.9µM*
Cc1ccc(NC(=O)Cc2ccccc2F)cc1S(=O)(=O)N1CCCCCC1	?	2%	?	-4	-24%	0%
CCCN1CNc2c(c(=O)[nH]c(=S)n2CCc2ccc(Cl)cc2Cl)C1	?	nt	13µM*	nt	-7%	-4%
CCOc1cc(/C=N/Nc2nncc(-c3ccccc3)n2)ccc1O	?	3%	?	37	-23%	?
Cc1ccccc1CSc1nc2n(n1)C(c1cccs1)C1=C(CCCC1=O)N2 (configuration not stated)	21µM*	3%	18µM*	?	?	?
Cc1c(OC(C)C(=O)NCC(O)c2ccccc2)ccc2c3c(c(=O)oc12)CCCC3 (configuration not stated)	23µM*	-15%	?	-28	-6%	-14%
COc1ccccc1Oc1ccnc2cc(Cl)ccc12	?	1%	?	0	-11%	-20%
COc1ccc(C(=O)Nc2nc3n(n2)C(c2ccccc2)C=C(c2ccccc2)N3)cc1 (configuration not stated)	18µM*	nt	?	nt	nt	nt
CCN(CC(=O)Nc1c(F)cccc1F)C(=O)c1cccn1C	-2%	nt	9%	-6	6%	9%
Cc1ccc(-n2c(SCC(N)=O)nc3c(oc4ccccc43)c2=O)cc1	?	1%	18µM*	47	-13%	-20%
Nc1c(C(=O)Nc2ccc(Br)cc2)sc2nc(N3CCOCC3)c3c(c12)CCCC3	21µM*	nt	?	11	0%	10%
SMILES	TDP1 cell CPT	uPA generation	TDP1 cell noCPT	IL1B secr inh	HT1080 IDH1KD tx	HT1080-NT tox
CN1CCN(C(=O)c2ccc(Oc3ccc([N+](=O)[O-])cc3)cc2)CC1	-13%	-10%	?	-10	6%	2%
CCc1nnc(NC(=O)CSc2nc3[nH]c(=O)cc(O)c3s2)s1	6.5µM*	-3%	6.5µM*	0	19%	15%
Cc1noc(C)c1COc1ccc(C(=O)NNC(=O)c2ccccc2F)cc1	2.3µM*	2.8µM*	1.5µM*	18	6.5µM*	?
CCOC(CNC(=O)c1cc2c(=O)n(CC)c3ccccc3c2s1)OCC	?	0%	?	?	12%	17%
O=C(NCC1(N2CCCCC2)CCCC1)c1cnn(-c2nccc(-c3cccs3)n2)c1C1CC1	7%[9.04 µM]	nt	1%	nt	nt	nt
CCCS(=O)(=O)NC(=O)C1(C)CCCN(C(=O)c2c(F)cccc2F)C1 (configuration not stated)	-3%	nt	-4%	-4	4%	16%
CCOC(=O)[C@]12CCCC=C1N(Cc1cccc3ccccc13)C(=O)[C@H](CC(=O)N1CCSCC1)C2	?	nt	?	-5	-29%	?
CN1CCc2nc(SCc3ccc(C(C)(C)C)cc3)c(C#N)cc2C1	23µM*	15%	?	-21	11µM*	?
CC(=O)Nc1ccc(OS(=O)(=O)c2c(C)cc(C)cc2C)cc1	?	35%	?	13	1%	-1%
COc1ccccc1-n1c(=O)[nH]c2c(C(N)=O)nc(-c3cccnc3)nc21	?	-13%	21µM*	21	-20%	-30%
Cc1cccc(CCNCc2c(C(=O)O)c(C)n(-c3ccccc3)c2C)c1	-26%	-11%	-24%	4	-5%	-7%
O=C(CSc1nc2ccccc2c(=O)n1Cc1ccco1)N1CCN(c2ccccc2)CC1	?	3%	26µM*	6	-2%	4%
O=S(=O)(c1ccc(SCCOc2ccc(Br)cc2)nc1)N1CCCC1	?	-9%	16µM*	-14	-28%	-7%
O=C(c1ccco1)n1nc(-c2ccccc2)nc1NCc1ccccc1Cl	-28%	nt	?	nt	nt	nt
COc1ncc2nc(-c3ccccc3)c(=O)n(C)c2n1	-8%	nt	-3%	nt	nt	nt
CN(C)CCCN(C(=O)c1ccc2c(c1)CCCC2)c1nc2ccc(F)cc2s1	21µM*	5%	16µM*	nt	-29%	-21%
CCCCN(CC)CCCNC(=O)C1CCN(c2ncnc3c2sc2cccc(F)c23)CC1	18µM*	nt	29µM*	-97*	21µM*	21µM*
COc1ccc(CNC(=O)Cn2nc(N3CCN(c4ccccc4)CC3)ccc2=O)c(OC)c1	?	nt	15µM*	nt	nt	nt
NC(CO)c1csc(Nc2ccc(C(=O)c3ccccc3)cc2)n1 (configuration not stated)	-2%	nt	?	?	-20%	?
CCN(CC)C(=N)/C(C#N)=N/Nc1ccc(C)cc1	10%	1%	-29%	-54*	-5%	-8%
CCc1ccccc1NC(=S)N(CCCN1CCOCC1)Cc1cccs1	?	-2%	?	5	3%	5%
COCCNC(=S)N1CCN(c2cccc(C(F)(F)F)c2)CC1	?	-3%	23µM*	20	?	-5%

Bioassay records as filed in PubChem.
